Reference: the supplement of paper PMC7335073
Over roughly 4,100 sequences, “relative CpG methylation activity (normalised to average over all NNNCGNNN flanks)” has its median near 0.94; the highest 2% begin near 1.9. The sample holds the highest values, similar sequences and a random draw of the others, so the mix is not that of the screen.

These sequences were tested against DNMT3B catalytic domain (mouse) (UniProt O88509) (assay: relative CpG methylation activity (normalised to average over all NNNCGNNN flanks) (relative (1 = mean)); higher = more methylation of the central CpG). Details: system: in vitro, murine catalytic domain; CpG state: hemimethylated substrate pool; residues: 558-859.
Chain of DNMT3B catalytic domain (mouse) (O88509 558-859): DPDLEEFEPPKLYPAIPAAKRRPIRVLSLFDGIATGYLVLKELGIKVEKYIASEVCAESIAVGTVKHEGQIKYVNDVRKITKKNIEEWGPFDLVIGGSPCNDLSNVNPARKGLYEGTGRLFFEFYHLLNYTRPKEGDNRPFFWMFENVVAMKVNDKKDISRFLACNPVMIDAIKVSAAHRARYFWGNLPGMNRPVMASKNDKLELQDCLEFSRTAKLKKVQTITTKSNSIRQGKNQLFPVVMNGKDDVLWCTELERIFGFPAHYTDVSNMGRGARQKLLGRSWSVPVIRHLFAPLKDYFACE
Method: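 Deep enzymology: a pool of dsDNA substrates with a central CpG flanked by 10 random nucleotides on each side was methylated by the murine DNMT3A or DNMT3B catalytic domain (0.8 mM SAM, 37 °C, 60 min). Methylation was then read out by hairpin ligation, bisulfite conversion and NGS. Values are the average methylation of each NNNCGNNN context (±3 flanks; the outer flanks are random and averaged over), normalised to the overall mean, so 1 = average activity.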

Sequence	relative CpG methylation activity
ATCCGGCC	1.48
CTCCGAGT	1.99
CATCGAAC	1.6
TTACGGGT	1.83
GATCGAAC	1.16
TCACGGCA	1.82
GGACGCGG	0.51
TTACGAGT	1.74
AAGCGTTT	0.413
GTACGGCC	1.9
GTTCGGAC	1.37
CGCCGTAC	0.561
CCCCGTTA	0.69
GAACGGCC	1.81
CTACGGGA	1.91
GTACGGCG	2.05
ACCCGAGC	1.75
ATACGGCG	2.11
CATCGGCA	1.83
GCCCGACG	1.16
TTACGTTG	1.29
CTACGAGG	1.68
AAACGGCA	1.91
GTACGGGT	1.85
CTACGCTA	1.47
CGGCGCTA	0.358

Sequence	relative CpG methylation activity
CTACGGGC	1.75
CTACGGCA	2.23
AGTCGACA	1.24
AAACGGCT	1.82
AGGCGATC	1.05
CTACGATC	1.92
CTACGGTC	1.85
TACCGCTA	0.483
ATACGAGA	1.82
CTTCGGCT	1.9
AGTCGGCC	1.69
TTACGAGG	1.8
CAACGATG	1.43
AATCGTTC	0.607
TAACGATA	1.81
TCCCGAGG	1.3
TTTCGGCC	1.65
GTGCGCGT	0.649
TAGCGGGG	0.665
ATCCGGTT	1.46
CGACGGGG	0.808
CGACGTAA	0.604
GTACGTAC	1.42
TTACGGCA	2.04
TTACGGAC	1.85
TTACGGCT	1.98

Sequence	relative CpG methylation activity
CTACGATA	1.97
ATCCGAAC	1.63
CTACGGTT	1.76
CTACGACG	1.81
AGTCGGGT	1.16
AGGCGCGA	0.281
CTCCGCGT	0.717
TTCCGGTC	2.04
TTACGTAC	1.95
AAACGAAA	1.58
TTCCGAAC	1.89
GTGCGAAA	1.05
CTACGGAA	1.68
ATACGGGC	1.93
GACCGGGT	1.03
TATCGGCA	1.95
GTTCGGGC	1.53
ACTCGGCG	1.6
CTACGAAC	1.91
AACCGTCC	0.606
ATACGATT	1.74
TTCCGGTT	2.2
CTACGGTA	1.81
GAACGGCG	1.53
CTGCGCTG	0.95
GACCGTCT	0.495

Sequence	relative CpG methylation activity
AGTCGTCA	0.379
TTACGATG	1.53
TTACGGGG	2
GTTCGGCT	1.75
CAACGATA	1.77
ATTCGGCT	1.69
TTCCGAAT	1.58
TCGCGGAC	0.818
CTCCGGCC	1.94
ACCCGGTT	1.29
TCACGATA	1.76
ATGCGGCT	1.55
AGACGGTA	1.16
GGTCGATT	1.49
CCACGATA	1.7
CTCCGGCA	1.88
AGACGGCG	1.94
GTACGCTC	1.53
CTGCGGAA	0.922
TTGCGGCC	1.43
CACCGTAT	0.274
CAGCGACC	0.972
TTCCGATC	2.31
CTACGACT	1.92
